Bioassay records deposited in PubChem by National Center for Advancing Translational Sciences (NCATS).
GPT2 inh – Primary qHTS assay for inhibitors of Glutamate pyruvate transaminase 2 (GPT2); hit rate 0.25% among 100,000; Recombinant GPT2, coupled pyruvate oxidase/HRP Amplex Red fluorescence; Alanine aminotransferase 2 (Homo sapiens), Q8TD30; Potency, µM (series often up to 57.7 µM), inactives show at the top dose activity change, negative = inhibition, actives largely listed as inhibitors; further: nearly all actives have a fitted effect of over 60% in size
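GPT2 10ng/uL, a-KG 250uM, L-Ala 2mM, HEPES pH7.5 + 0.0001% Tween; 30 min RT. Then Amplex mix (PO/HRP/ThPP), 30 min RT dark, fluorescence. AOA 50uM used as positive control.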
Luciferase inh – Firefly luciferase inhibition profiling of diverse chemical library using quantitative high-throughput screening. hit rate 2.5% among 76,000. AID 1347043, 2019. purified P. pyralis luciferase, luminescence, biochemical. Potency, µM (doses to about 115 µM), hits mostly inhibitors. Luciferin 4-monooxygenase (Photinus pyralis), P08659; further: nearly all actives have a fitted effect of over 65% in size
Target sequence (P08659 whole entry, looked up): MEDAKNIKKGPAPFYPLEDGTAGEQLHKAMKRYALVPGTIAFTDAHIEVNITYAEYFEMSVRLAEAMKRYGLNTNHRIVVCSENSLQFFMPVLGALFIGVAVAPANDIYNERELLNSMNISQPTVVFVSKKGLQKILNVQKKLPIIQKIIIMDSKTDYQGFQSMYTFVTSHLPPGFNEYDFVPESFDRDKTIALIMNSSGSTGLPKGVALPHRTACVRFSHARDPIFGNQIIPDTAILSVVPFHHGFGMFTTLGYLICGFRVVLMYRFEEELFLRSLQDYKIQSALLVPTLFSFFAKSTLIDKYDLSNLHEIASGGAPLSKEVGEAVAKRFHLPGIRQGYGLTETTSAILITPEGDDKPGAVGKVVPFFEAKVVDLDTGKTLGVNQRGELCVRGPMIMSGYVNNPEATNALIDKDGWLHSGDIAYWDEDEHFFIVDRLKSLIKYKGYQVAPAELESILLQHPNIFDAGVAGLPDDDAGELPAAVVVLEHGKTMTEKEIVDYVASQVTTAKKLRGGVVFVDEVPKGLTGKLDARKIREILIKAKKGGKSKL
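Luminescence read by CCD imager after adding enzyme (10nM final) to wells holding compound, titrated in qHTS. Substrates 10uM each D-luciferin and ATP; buffer 50mM Tris acetate pH 7.5, 10mM Mg acetate, Tween-20, BSA.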
HEK cytotox – Cytotoxic Profiling in HEK 293 Cell Line of Diverse Libraries Using Quantitative High-Throughput Screening. HEK 293 viability, ATP luminescence (CellTiter-Glo), 48-72 h. Potency, µM (titrated, usually from 115 µM), for inactives: at the top dose activity change, negative = cytotoxicity, hits mostly inhibitors. hit rate 6.6% among 94,000. AID 1345083, 2018; further: nearly all actives have a fitted effect of over 60% in size
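HEK 293 cells seeded at 250 cells/well were exposed to compound for 48 or 72 hr at 37 degree Celsius. Viability taken as ATP content by CellTiter-Glo luminescence.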
3T3 cytotox – Cytotoxic Profiling in NIH 3T3 Cell Line of Diverse Libraries Using Quantitative High-Throughput Screening; NIH 3T3 viability, CellTiter-Glo ATP luminescence, 48-72 h; Potency, µM (highest dose often 96.7 µM), without a hit: top-dose activity change, negative = cytotoxicity, hits mostly inhibitors; hit rate 4.3% among 94,000; AID 1345082, 2018; further: nearly all actives have a fitted effect of over 55% in size
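Viability of NIH 3T3 cells after 48 or 72 hr compound treatment at 37 °C was assessed by CellTiter-Glo, with luminescence imaged following a 10 min room-temperature step.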
hNpr1 antagonist – Natriuretic polypeptide receptor (hNpr1) antagonism - Primary qHTS | hit rate 1.6% among 76,000 | AID 1347048, 2019 | HEK293 hNpr1 GloSensor cGMP, ANP-stimulated luminescence | Potency, µM (highest dose often 46.3 µM), for inactives: top-dose activity change, negative = inhibition, most hits filed as inhibitors; calls by dose curve; further: nearly all actives have a fitted effect of over 60% in size
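HEK293 cells stably expressing human Npr1 and cGMP GloSensor pGS-40F, loaded 2 h with 2% GloSensor reagent, given compound 30 min at room temperature. Luminescence read before and 20 min after 0.1 nM hNppA.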
The depositor's hits bear a star; i = inactive; u = inconclusive; x = no result shown; [ ] = dose if it differs, or a comment. Rows were chosen to be rich in hits. Some 10% of all compounds tested hit in one or more screens of this group. Unless noted, the call rests on the fitted dose curve; in most records, active means well fitted curve in the direction sought with a large enough effect; inconclusive means small, poorly fitted or top-dose-only effect, or another doubt; inactive means no such curve, though single readings can be large; an effect the other way counts as inactive or inconclusive. On the % scale 0 is the no-effect control and ±100 the full control effect; potency means the concentration at half of the fitted maximal effect.

SMILES	GPT2 inh	Luciferase inh	HEK cytotox	3T3 cytotox	hNpr1 antagonist
OCc1ccc(CN2C[C@H](O)C[C@H]2c2nc(-c3ccc(F)cc3)no2)o1	i	45µM*	1%[172 µM]	i	5%[70.6 µM]
COc1ccc(-c2ccc3ncc(Nc4ccccc4F)n3n2)cc1OC	-2%[88.5 µM]	i	45µM*	35µM*	0%[70.6 µM]
COc1ccc(-c2ccnc3nc(Cc4cc(F)cc(F)c4)nn23)c(F)c1	-3%	i	40µM*	u	-7%
COc1ccc(CNC(=O)[C@@H](C)C2CC[C@@]3(C)CC[C@H](NC(=O)C4CC4)[C@@H](C)[C@@H]3[C@H]2O)cc1 (stereo not given in full)	u	i	u	-27%	-2%
Cc1nn(-c2ccc(C(F)(F)F)cc2)c(C)c1[C@@H]1C=C[C@@H](NC(=O)COCC(=O)O)C1	1%	i	-1%	-1%	6%
COCc1noc(CNC(=O)C(c2ccc(F)cc2)N(C)C)n1 (stereo not given)	-1%	i	0%	0%	-1%
C[C@@H]1C(=O)O[C@H]2[C@H]1CC[C@@]1(C)Cc3sc(NC(=O)c4ccc(F)c(Cl)c4)nc3[C@@H](C)[C@H]21	-2%	i	u	-24%	-16%
Cn1ccnc1-c1ccc(N2CCC(C(O)Cc3ccccc3)CC2)nn1 (stereo not given)	-17%	u	u	u	u
CN(C)c1cccc(-c2cnc3[nH]cc(CC(=O)NCc4cccnc4)c3c2)c1	i	u	u	u	-10%[70.6 µM]
Cc1ccc(C)c(C(=O)N2CCN(c3cc(-c4ccc(Cl)cc4)[nH]n3)CC2)c1	0%	i	25µM*	u	14µM*
CCC1(N2CCN(S(=O)(=O)c3cc(F)ccc3C)CC2)CCN(S(C)(=O)=O)C1 (stereo not given)	i	i	u	u	0%
Cn1cc(-c2cnc(Nc3cncnc3)c3c2CCO3)cn1	i	i	-11%[172 µM]	100µM*	1%[70.6 µM]
CCCN(CC1CC1)C(=O)c1coc(COc2ccc3sc(C)nc3c2)n1	-18%	i	40µM*	u	u
COc1ccc2nc([C@H]3CCN(Cc4cccc(Cl)c4)C3)[nH]c2c1	-15%[88.5 µM]	i	u	u	u
COc1ccc(OC)c(CN2CCNc3cc(-c4ccnc(C)c4)ncc3C2)c1	-8%[88.5 µM]	u	100µM*	u	4%[70.6 µM]
COC(=O)c1cccc(NC(=S)N[C@H]2CO[C@H]3[C@@H]2OC[C@@H]3n2cc(CC3CCCCC3)nn2)c1	0%	i	40µM*	u	u
CCc1ccccc1NC(=O)N1CC(C(=O)N(C)C)C2(CCOCC2)C1 (stereo not given)	0%	i	-7%	-17%	5%
Cc1ccc(C(=O)N2CCN(C(=O)c3nnn4c3COC(c3ccccc3)C4)CC2)cc1C (stereo not given)	5%	i	u	-19%	-13%
CC(C)(C)C(=O)N1CCC(C(=O)N2CCC3(CC2)CC(=O)Nc2ccccc2O3)CC1	i	x	-22%	-26%	x
CCc1cccc2c(C(CC(=O)NCC(C)C)c3cccc([N+](=O)[O-])c3)c[nH]c12 (stereo not given)	-18%	i	u	35µM*	-1%
CCc1ccc(NC(=O)Cn2c(N(C)Cc3ccccc3)nc(C)cc2=O)cc1	i	i	35µM*	u	u
O=C(Cn1ccn2nc(-c3ccccc3)c(CO)c2c1=O)N1CCN(c2ccccc2)CC1	i	i	-28%	-23%	-5%
CC(C)c1ccc(OCc2nnc(C(=O)N3CCC[C@@H]3C)n2-c2cccnc2)cc1	i	i	u	14µM*	-2%[70.6 µM]
O=C1Cc2c(-c3ccccc3OCc3ccccc3)n[nH]c2CN1Cc1ccccn1	i	i	100µM*	u	-10%[70.6 µM]
CCC(c1ccccc1)N1Cc2cc(NS(=O)(=O)c3ccc(F)cc3)ccc2OC(C)C1=O (stereo not given)	-9%	i	u	14µM*	-21%
SMILES	GPT2 inh	Luciferase inh	HEK cytotox	3T3 cytotox	hNpr1 antagonist
O=C(Nc1cccc(C(F)(F)F)c1)O[C@@H]1CO[C@H]2[C@@H]1OC[C@@H]2n1cc(-c2ccccn2)nn1	0%	i	35µM*	u	u
CNC(=O)CC1COCCN1C(=O)c1ccc2ncsc2c1 (stereo not given)	-10%	i	2%	0%	2%
COc1ccc(C2Cn3nnc(C(=O)N4CCN(C(=O)c5cc(F)ccc5Cl)CC4)c3CO2)cc1 (stereo not given)	i	i	u	u	13µM*
C[N+](C)([O-])CCNc1ccc(NCC[N+](C)(C)[O-])c2c1C(=O)c1c(O)ccc(O)c1C2=O	-30%	x	x	x	x
Cc1cc(C)cc(-c2ccc(CN3CCCC3C(=O)NCc3cccs3)cc2)c1 (stereo not given)	-1%	x	u	u	x
COCCNc1cc2c(cn1)CN(Cc1ccccc1)CCN2	3%[88.5 µM]	u	u	u	-3%[70.6 µM]
CN1CCC(NC(=O)C(C)(C)Oc2nn(CCOc3ccccc3)c3ccccc23)CC1	2%[88.5 µM]	i	89µM*	40µM*	0%[70.6 µM]
CC(C)Cc1cnc(-c2cccnc2)[nH]1	0%[88.5 µM]	x	-1%[230 µM]	u	x
CN1CCCC(CN(C)C(=O)c2cc(-c3cnn(CCO)c3)nc3ccccc23)C1 (stereo not given)	-3%	i	-27%	2%	0%
COc1ccc(CNC(=O)[C@@H](C)C2CC[C@@]3(C)CC[C@H](NC(=O)COc4ccccc4)[C@@H](C)[C@@H]3[C@H]2O)cc1 (stereo not given in full)	i	i	22µM*	32µM*	u
Cc1ccc(Nc2ccnc(N3CCCC(C(=O)NCC4CCCCCC4)C3)n2)cc1 (stereo not given)	-1%	x	28µM*	u	x
CCc1c(-c2nc(C3CCOC3)no2)[nH]c2ccccc12 (stereo not given)	i	i	u	u	-8%
COc1ccc(CN(C(=O)c2ccco2)c2ccc(CC(=O)NCc3ccccc3)cc2)cc1	i	i	u	35µM*	-17%
O=C(NCc1cccc(C(F)(F)F)c1)c1cn2cc(-c3ccc(F)cc3)sc2n1	i	x	u	40µM*	x
COc1cc2c(cc1OC)C(C[C@H]1CN(C(=O)c3cccs3)CC[C@H]1CC(=O)O)=NCC2	-5%	i	-4%	i	-8%
CC1(C(=O)Nc2ccncc2)CCCc2cnc(Nc3ccccc3)nc21 (stereo not given)	-7%[88.5 µM]	i	u	u	-17%[70.6 µM]
O=C(Nc1nccs1)c1ccc2c(c1)OCCN(CCC(F)(F)F)C2	-22%[88.5 µM]	u	u	u	-13%[70.6 µM]
